# Screen size: about 310,000 compounds; about 14,000 (4.5%) showed an effect of 50% or more. Effects have a minus sign here. The sample as a whole holds a higher share of strong results than the screen did.
# Target: human ether-à-go-go-related gene (hERG) potassium channel (human, UniProt Q12809)
# Test: primary screen, population patch clamp on CHO cells stably expressing hERG; higher = less effect of the substance
# 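Further: peak tail current of the secondary pulse compared with the same well before compound.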
# Chain of human ether-à-go-go-related gene (hERG) potassium channel (Q12809 whole entry, looked up): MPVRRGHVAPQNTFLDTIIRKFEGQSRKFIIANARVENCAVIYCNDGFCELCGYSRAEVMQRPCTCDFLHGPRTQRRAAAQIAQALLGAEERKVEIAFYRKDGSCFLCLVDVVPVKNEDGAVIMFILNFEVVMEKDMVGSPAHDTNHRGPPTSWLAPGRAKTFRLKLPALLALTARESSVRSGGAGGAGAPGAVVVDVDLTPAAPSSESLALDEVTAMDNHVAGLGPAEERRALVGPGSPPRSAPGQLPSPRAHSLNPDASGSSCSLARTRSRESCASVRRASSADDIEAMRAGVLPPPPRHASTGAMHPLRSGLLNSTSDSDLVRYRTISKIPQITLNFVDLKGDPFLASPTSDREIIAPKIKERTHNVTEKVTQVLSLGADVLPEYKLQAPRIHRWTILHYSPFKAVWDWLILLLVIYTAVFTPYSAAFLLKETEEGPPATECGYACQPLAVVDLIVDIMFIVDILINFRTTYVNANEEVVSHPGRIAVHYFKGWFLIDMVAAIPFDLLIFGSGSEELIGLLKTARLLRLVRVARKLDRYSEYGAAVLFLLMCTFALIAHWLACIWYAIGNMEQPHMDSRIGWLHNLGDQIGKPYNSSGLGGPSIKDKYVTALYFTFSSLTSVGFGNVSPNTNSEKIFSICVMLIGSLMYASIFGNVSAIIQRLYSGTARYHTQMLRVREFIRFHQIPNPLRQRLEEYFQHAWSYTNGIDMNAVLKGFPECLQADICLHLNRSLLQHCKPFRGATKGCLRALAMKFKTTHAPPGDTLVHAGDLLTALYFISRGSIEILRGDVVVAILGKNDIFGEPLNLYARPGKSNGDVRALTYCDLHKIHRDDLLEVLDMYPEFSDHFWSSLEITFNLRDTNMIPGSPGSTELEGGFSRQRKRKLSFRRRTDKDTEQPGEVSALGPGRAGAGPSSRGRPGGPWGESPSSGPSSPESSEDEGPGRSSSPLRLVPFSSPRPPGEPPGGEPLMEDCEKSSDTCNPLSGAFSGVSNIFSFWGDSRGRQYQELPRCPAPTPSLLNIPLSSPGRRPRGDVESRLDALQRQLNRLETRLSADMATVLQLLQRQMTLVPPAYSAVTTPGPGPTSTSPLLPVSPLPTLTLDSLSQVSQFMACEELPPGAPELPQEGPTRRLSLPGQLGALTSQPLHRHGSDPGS
row,SMILES,"hERG current change (%, negative = inhibition) at 10uM [%]"
1,COc1ccccc1NC(=O)NCCN1CCN(c2cccc(Cl)c2)CC1,-9.6
2,CCOC(=O)N1CCC(Nc2c(NCCN3CCN(c4cccc(Cl)c4)CC3)c(=O)c2=O)CC1,-0.879
3,CCOC(=O)C(CC)Sc1nc2c(c(=O)[nH]c(=O)n2C)n1CCc1ccccc1 (stereo not drawn),-67.8
4,Cc1cccc(-n2ccnc2CN2CCN(C3CCCC3)C(CCO)C2)c1 (stereo not drawn),-59.1
5,CS(=O)(=O)N(CC(=O)N1CCN(Cc2ccccc2)CC1)c1ccccc1F,-5.93
6,Cc1ccc(CNc2oc(COc3ccccc3Cl)nc2C#N)cc1,13.2
7,O=C(CN1C(=O)C2CCCCC2C1=O)N1CCN(c2ccc(F)cc2)CC1 (stereo not drawn),-12.2
8,N#CCSc1ccccc1NC(=O)COc1ccc(-c2nnco2)cc1,-66.3
9,Cc1c(CCC(=O)NCC(=O)NCC(=O)O)c(=O)oc2cc3oc4c(c3cc12)CCCC4,4.87
10,C=CCN1C(=O)C2C(C(=O)NC)C3C=CC2(O3)C1C(=O)NCc1ccc(OC)cc1 (stereo not drawn),0.24
11,S=c1[nH]nc(-c2cccc(Br)c2)o1,19.6
12,CCOC(=O)c1oc2ccccc2c1NC(=O)c1ccc(Cl)s1,11.7
13,O=C(CNCc1ccccn1)Nc1cc(S(=O)(=O)N2CCCCC2)ccc1Cl,-19
14,C=C(Br)Cn1c(CCCC)nc2ccccc21,-21.6
15,CCN1CCN(c2ccc(S(=O)(=O)N3CCOCC3)cc2NC(=O)/C=C/c2ccc(C)cc2)CC1,-46
16,N#Cc1c(-c2ccco2)cc(-c2ccc(F)cc2)nc1N,-2.08
17,CCOCCCN(C(=O)c1snc(C(N)=O)c1N)C(C(=O)NCCC(C)C)c1ccc(F)cc1 (stereo not drawn),-23.6
18,Cc1ccc(CNC(=O)CN2C(=O)NC3(CC(C)CC(C)(C)C3)C2=O)cc1 (stereo not drawn),-3.14
19,CCN(C(=O)COC(=O)c1ccccc1Nc1cccc(C)c1C)C1CCS(=O)(=O)C1 (stereo not drawn),2.59
20,Cc1ccc(NC(=O)CSCC(=O)N2CCN(C(=O)c3ccco3)CC2)cc1,-21.6
21,Cc1cc(C)nc(NC(=O)CCC2CCCC2)c1,-4.11

row,SMILES,"hERG current change (%, negative = inhibition) at 10uM [%]"
1,CCN(CC)S(=O)(=O)c1cc(C(=O)Nc2ccncc2)ccc1Cl,-66.3
2,CCOP(=O)(OCC)C(Nc1ccc([N+](=O)[O-])cc1)c1ccc(Cl)cc1 (stereo not drawn),-76
3,O=C(NC1CC2CCC(C1)N2Cc1ccccc1)c1cccc(F)c1 (stereo not drawn),-60.5
4,COc1ccc2oc(C(=O)OCC(=O)N3CCC(C)CC3)c(C)c2c1,-0.112
5,COc1ccc2oc(=O)c(C(=O)NCC3CCCO3)cc2c1 (stereo not drawn),3.67
6,C=CCN1C(=O)/C(=C/C=C2/N(CC)c3ccc(S(=O)(=O)N(C)C)cc3N2CC)SC1=S,-56
7,CC1CN(C(=O)CCC(=O)NCc2ccccc2)c2cc(Cl)ccc2O1 (stereo not drawn),-11.5
8,COc1ccc(OCC(=O)NNC(=O)C2CCN(c3ncnc4sc(C)c(C)c34)CC2)cc1,-52.5
9,CCCc1cc(=O)n2[nH]c(CCc3ccccc3)nc2n1,14.1
10,Cc1ccc(NC(=O)Cc2n[nH]c(=O)c3ccccc23)cc1S(=O)(=O)N1CCCCCC1,-51.5
11,CCC(CO)Nc1nc(CN2CCCCC2)nc2scc(-c3ccccc3)c12 (stereo not drawn),-68.2
12,O=C(c1ccccc1)N1CCN(C(=O)c2ccccc2)CC1,1.49
13,CC1(C(=O)Nc2nc3ccccc3s2)CC1(Br)Br (stereo not drawn),13.5
14,O=C(COc1ccc(Br)cc1)Nc1ccccc1C(=O)NC1CC1,-6.57
15,Cc1ccc(NC(NC(=O)OCCn2c([N+](=O)[O-])cnc2C)C(Cl)(Cl)Cl)cc1 (stereo not drawn),6.71
16,O=C(CCc1ccccc1)NNC(=O)Nc1ccccc1,1.26
17,O=C(CSc1nc(Nc2ccccc2)nc(N2CCOCC2)n1)N1CCc2ccccc21,-1.62
18,O=S(=O)(c1ccc(Cl)cc1)N1CCC(N2CCCCCC2)CC1,-49.9
19,CSCCCNC(=S)Nc1cccc(S(=O)(=O)NC2=NCCC2)c1,32.8
20,COc1ccc(-n2c(-c3ccc(Br)cc3)c[n+]3c2CCCCC3)cc1.[Br-],-80.3
21,O=C(O)c1ccc(S(=O)(=O)c2ccccc2)cc1,11.5

row,SMILES,"hERG current change (%, negative = inhibition) at 10uM [%]"
1,CC(=O)Nc1ccc(N(C(=O)Cc2cccs2)C(C(=O)NC2CCCC2)c2ccncc2)cc1 (stereo not drawn),9.17
2,O=C(N/N=C/c1ccncc1)c1ccc(NS(=O)(=O)c2cccs2)cc1,8.88
3,Cc1ccc(NC(=S)N(CCCN2CCCC2)Cc2cccn2Cc2ccc(Cl)cc2)cc1Cl,6.99
4,O=c1c2ccccc2[nH]c(=S)n1CCCN1CCC(Cc2ccccc2)CC1,-73.6
5,CC(C)[C@H](NC(=O)N1CCC(Cc2ccccc2)CC1)C(=O)O,6.12
6,CC(C)[C@H]1CN=C2N(CCNC(=O)CCC3CCCCC3)[C@H](Cc3ccc(O)cc3)CN21,-40.2
7,CCOc1cccc(=O)c2c(C)n(Cc3ccccc3)c(C)c12,11.8
8,O=C(CSc1nnc(NC(=O)c2ccccc2F)s1)NC1CC1,19.2
9,O=C(CNC(=O)CNC(=O)c1ccc(Cl)cc1Cl)NCc1cccc(Cl)c1,-1.95
10,FC(F)(F)c1ccc2c(c1)ncn2C1CCN(Cc2nnnn2C2CCCCC2)CC1,-59.6
11,O=C(NCc1ccccc1)c1ccc(CS(=O)(=O)Cc2ccccc2F)o1,-5.62
12,CC1CN(Cc2ccccc2)c2nc3c(c(=O)n(CC(=O)O)c(=O)n3C)n2C1 (stereo not drawn),18.8
13,N/C(=N\[N+](=O)[O-])N1CCN(C(=O)c2ccccc2)CC1,24.8
14,Cc1nc2c(nnn2Cc2ccccc2)c(=O)n1-c1ccccc1,0.475
15,Cc1cc(Cn2nnc3ccccc32)c(O)c(C(C)(C)C)c1,19.3
16,CCCCc1cc(=O)oc2cc(OCC(=O)N3C[C@H]4C[C@@H](C3)c3cccc(=O)n3C4)c(Cl)cc12,-62.5
17,CC(C)Cn1c(=O)c2c(nc3n2CCCN3Cc2ccccc2)n(C)c1=O,-50
18,CCOC(=O)c1ccc(NC(=O)CCSCCc2ccccn2)cc1,0.702
19,O.Oc1cc(O)c2c(c1)O[C@H](c1ccc(O)c(O)c1)[C@@H](O)C2,17.4
20,COc1ccc(CCNC(=O)c2cc3c(=O)n4ccccc4nc3n(CCN3CCOCC3)c2=N)cc1,-77.8
21,Cc1cc(Cl)ccc1OCC(=O)N1CCN(C)CC1,-12.5

row,SMILES,"hERG current change (%, negative = inhibition) at 10uM [%]"
1,Fc1ccc(-[n+]2nc(Nc3ccccc3)sc2-c2c3ccccc3cc3ccccc23)cc1.[Cl-],18.2
2,Cc1cc(=O)n2[nH]c(C(F)(F)F)c(-c3ccccc3)c2n1,3.6
3,COc1ccc(OC)c(C(c2nnnn2C2CCCC2)N2CCc3ccccc3C2)c1 (stereo not drawn),-11.1
4,CN(CC(=O)Nc1cccc(F)c1)C(=O)/C=C/c1ccc2ccccc2n1,7.19
5,Cc1cccc2sc(N(CCN3CCOCC3)C(=O)CCS(=O)(=O)c3ccccc3)nc12.Cl,-13.3
6,CCOCc1c(C(=O)N2CCN(Cc3ccc(Br)s3)CC2)oc2ccccc12,-30.9
7,c1ccc2c(CN3CCCCCCC3)c[nH]c2c1,-22.4
8,Cc1cc(C)cc(NC(=S)N2CCC(N(C)CC3CCCO3)CC2)c1 (stereo not drawn),-52
9,COc1c(Cl)cc(C(=O)NN)cc1Cl,0.95
10,O=C(OCC(=O)c1ccc([N+](=O)[O-])cc1)/C(=C/c1ccc(Cl)cc1)NC(=O)c1ccccc1,-63.3
11,O=C(CSc1nc2ccc(N3CCOCC3)cc2c(=O)n1CCc1ccccc1)NCC1CCCO1 (stereo not drawn),-47
12,COc1ccccc1COCC(O)CN(Cc1ccco1)Cc1ccccc1O (stereo not drawn),-27
13,COc1ccccc1N1CCN(CCC(=O)Nc2ccc(F)cc2)CC1,-19.3
14,CN(CC(=O)O/N=C(\N)c1ccc([N+](=O)[O-])cc1)S(=O)(=O)c1ccc2ccccc2c1,-12.6
15,Cn1c(=O)c2ncn(CC(=O)N=Nc3c(O)[nH]c4ccccc34)c2n(C)c1=O,20.7
16,CC(C)=CCN1CCN(Cc2ccc(C#CC(C)(C)O)s2)CC1CCO (stereo not drawn),-1.88
17,CCOC(=O)C1(c2ccccc2)CCN(CCC(C#N)(c2ccccc2)c2ccccc2)CC1.Cl,-25
18,COc1ccc(CCNC(=O)c2c(N)n(CCN3CCOCC3)c3nc4ccccc4nc23)cc1OC,-8.6
19,CCN(C1CCCCC1)S(=O)(=O)c1ccc(S(=O)(=O)NCc2ccncc2)cc1,-4.63
20,CCCCCCn1c(O)c(C(C)=NC)c(=O)[nH]c1=O,1.56
21,Cc1cc(C)n2nc(C(=O)Nc3cccc(S(=O)(=O)N4CCCC4)c3)nc2n1,-2.92

# From PMC4336329 (PLoS ONE, 2015)
